# Laboratory results: the supplement of paper PMC10503962
# Test system: Trichuris muris adult worms
# Assay: mean motility score (Paragon pixel variance) of adult worms (arbitrary units); higher = more motile worms, i.e. less anthelmintic effect; extreme values may be limits of the assay
# Conditions: 100 µM; 24 h
# Procedure, shortened: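 Films of 200 frames spaced 100 ms apart were taken on an automated phenotyping platform after worms had spent 24 h at 37°C and 5% CO2. Those worms were single adult Trichuris muris from infected NOD SCID mice, each in a 96-well plate well with 100 μL RPMI-1640 plus antibiotics and drug at 100 μM (1% v/v DMSO). Paragon pixel-variance analysis produced the motility score, averaged over replicate wells. Testing used three worms in three wells per drug across three separate occasions, with vehicle and positive controls.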
row,SMILES,mean motility score
1,C[C@H]1O[C@@H](O[C@H]2[C@@H](O)C[C@H](O[C@H]3[C@@H](O)C[C@H](O[C@H]4CC[C@@]5(C)[C@H](CC[C@@H]6[C@@H]5CC[C@]5(C)[C@@H](C7=CC(=O)OC7)CC[C@]65O)C4)O[C@@H]3C)O[C@@H]2C)C[C@H](O)[C@@H]1O [digitoxin],3060
2,Nc1ncnc2c1ncn2[C@@H]1O[C@H](COP(=O)(O)O)[C@@H](O)[C@H]1O [adenosine phosphate],4280
3,CCCCOc1ccc(C(=O)CCN2CCCCC2)cc1.Cl [dyclonine hydrochloride],3270
4,CCN(CC)CCOC(=O)C1(C2CCCCC2)CCCCC1.Cl [dicyclomine hydrochloride],4250
5,COc1ccc(Cl)cc1C(=O)NCCc1ccc(S(=O)(=O)NC(=O)NC2CCCCC2)cc1 [glyburide],2300
6,CC(=O)OC(C)C[N+](C)(C)C.[Cl-] (stereo not given) [methacholine chloride],2220
7,Nc1ncn([C@@H]2O[C@H](CO)[C@@H](O)[C@H]2O)c(=O)n1 [azacitidine],4300
8,Nc1ccc(S(=O)(=O)Nc2ncccn2)cc1 [sulfadiazine],2030
9,COC1=C(OC)C(=O)C(C/C=C(\C)CC/C=C(\C)CC/C=C(\C)CC/C=C(\C)CC/C=C(\C)CC/C=C(\C)CC/C=C(\C)CC/C=C(\C)CC/C=C(\C)CCC=C(C)C)=C(C)C1=O [ubidecarenone],2770
10,O=C(O)/C=C/C(=O)O.OCCOCCN1CCN(C2=Nc3ccccc3Sc3ccccc32)CC1.OCCOCCN1CCN(C2=Nc3ccccc3Sc3ccccc32)CC1 [quetiapine fumarate],3120
